AHR act: activators of human aryl hydrocarbon receptor; 320,000 tested, 2.5% active; P35869; AHR-responsive luciferase reporter cells, luminescence; activation, % at 5 µM; in the data active = activation above about 47%
PLCg1 inh: inhibitors of human phospholipase C gamma1; P19174; purified PLC-gamma1, fluorogenic substrate, fluorescence; inhibition, % at 12.2 µM; 370,000 tested, 0.84% active; in the data active = inhibition above about 9.5%
PLC-beta3 inh: blocks human PLC-beta3 enzyme activity | Q01970 | Purified PLC-beta3, fluorogenic substrate, fluorescence | inhibition, % at 12.2 µM | 370,000 tested, 0.18% active | AID 720704; in the data active = inhibition above about 11%
sPLA2-III inh: Inhibits HGIII-sPLA2 liposome hydrolysis, primary screen; 370,000 tested, 0.56% active; QFRET BODIPY PC-A2 liposome hydrolysis, fluorescence; Q9NZ20; AID 743126; inhibition, % at 12.2 µM;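 active = inhibition above mean plus 3 SD of compounds lying within the high and low control bounds, cut at about 19% in these data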
CR mimetic SO: caloric restriction mimetics inhibiting age-related superoxide in yeast; S. cerevisiae aged cells, superoxide DHE fluorescence; stronger effect = lower value; superoxide response (% of plate mean), % at 10 µM; 330,000 tested, 0.18% active; AID 2690;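 active = superoxide response under a set limit, about three screen SD below normal, cut at about 65% in these data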;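 note: yeast aged for seven days with compound at 30 °C before DHE staining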
HIF act: HIF pathway transcriptional activation; U2OS HRE-luciferase reporter, luminescence; normalized: DMSO 0%, desferrioxamine 100%; activation, % at 7.5 µM (by protocol); 300,000 tested, 0.32% active;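 active = mean activation of at least 10% of the iron chelator positive control signal, with at least half of replicates also reaching 10%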
Of the large screens only hits and unclear results are named; the others gave an inactive call. Shown are actives, neighbours in structure and some others; about 3.9% of the full set was active somewhere.

Cc1ccc(S(=O)(=O)NNC(=O)c2ccncc2)cc1	none
COc1ccc(Nc2cc(C)nc3c(C)cccc23)cc1OC	AHR act 68
C=C(C)C(COc1c2occc2cc2ccc(=O)oc12)OC(C)(C)C(O)COc1c2occc2cc2ccc(=O)oc12 (configuration not stated)	AHR act 78 (no result: HIF act)
C=CCSc1cc(C)nc2c(-c3ccccc3)cnn12	AHR act 99, HIF act inconclusive
Cc1cc(C)c2sc(NNC(=O)c3ccc(S(=O)(=O)N4CCc5ccccc5C4)cc3)nc2c1	sPLA2-III inh 44.9, HIF act 158.5
Cc1cc(C)nc(/N=C(\N)Nc2cccc([N+](=O)[O-])c2)n1	AHR act 51.9
CC1CCN(CCCNS(=O)(=O)c2cc3c(cc2Br)CCN3C(=O)C2CC2)CC1	none (no result: AHR act, CR mimetic SO, HIF act)
CCOC(=O)[C@@H]1[C@H]2COc3cc(OC)ccc3[C@@H]2N2C(=O)N(c3cccc(F)c3)C(=O)[C@@]12C	AHR act 51
O=C1Nc2cc(C(F)(F)F)ccc2N2CCCCC12 (configuration not stated)	AHR act 74
Clc1ccc(-c2n[nH]c3c2CCCC3)cc1	AHR act 56
O=C(N/N=C/c1cc(Br)ccc1O)c1ccccc1Cl	HIF act 26
CC(C)n1c(O)c(N=NC(=O)C2COc3ccccc3O2)c2ccccc21 (configuration not stated)	AHR act 57.9
COc1ccc(CCNC(=O)/C=C/c2ccco2)cc1OC	none
C[C@H](NC(=O)C(c1ccccc1)c1ccccc1)c1ccccc1	none (no result: AHR act)
C#CCNC(=O)C[C@H]1C[C@@]2(C(=O)OC)C(=C[C@H](COCc3ccccc3)O[C@@H]2C)N(Cc2ccc3c(c2)OCO3)C1=O	none (no result: AHR act, CR mimetic SO, HIF act)
COc1ccc(C(=O)NNC(=O)c2ccc(C(C)(C)C)cc2)cc1	none
O=C1c2ccccc2NC(c2cccc(O)c2)N1Cc1ccco1 (configuration not stated)	AHR act 48.0
O=C(Nc1ccc(N2CCCCC2)cc1)c1ccc2ccccc2n1	AHR act 63
Cc1ccc(NC(=O)c2ccc3nc(N4CCOCC4)sc3c2)c(Cl)c1	none
CC(C)(C)C(c1nc2ccccc2[nH]1)n1c(-c2ccsc2)nc2ccccc21 (configuration not stated)	none (no result: AHR act, CR mimetic SO, HIF act)
CCc1ccc(S(=O)(=O)/N=C2\C=C(NS(=O)(=O)c3ccccc3)C(=O)c3ccccc32)cc1	none (no result: AHR act, CR mimetic SO)
COc1ccc(C(=O)NC(=S)NNC(=O)c2cnccn2)cc1	none
CC1=CC(=O)C(C2CCCCC2)=C/C1=N\OS(=O)(=O)c1ccccc1	none (no result: AHR act, CR mimetic SO, HIF act)
COc1cc(/C=C(\C#N)c2nc3ccccc3[nH]2)c([N+](=O)[O-])cc1OCc1ccccc1	AHR act 88
COc1nnc(-c2ccc(N3CCCCC3)c(N)c2)c2ccccc12	AHR act 64.3
CCCCN(C(=O)NC(=O)Nc1cc(C)ccc1C)S(C)(=O)=O	none
CS(=O)(=O)N1CCN(c2ccccc2NC(=S)NC(=O)c2cccs2)CC1	none
Cn1c(CCNC(=O)c2ccco2)nc2cc(NC(=O)C3CCCCC3)ccc21	HIF act 175.8
Cc1ccc(-c2cc(C(=O)NCc3ccccn3)c3ccccc3n2)cc1C	AHR act 56
CCOC(=O)c1ccc(N2C(=O)c3n[nH]c(-c4ccco4)c3C2c2cccc([N+](=O)[O-])c2)cc1 (configuration not stated)	PLCg1 inh 13
COc1cccc(/C=N/Nc2nccnc2Cl)c1O	HIF act 31 (no result: AHR act, CR mimetic SO)
O=C(C[n+]1cccc2ccccc21)c1ccc(Br)cc1	AHR act 65
CCOc1ccc(OCC)c(NC(=O)CN(c2ccc(OC)cc2)S(=O)(=O)c2c(C)noc2C)c1	AHR act 58
O=C(CSc1nnc(-c2ccc(Cl)cc2)n1C1CCCCC1)NN=Cc1c(O)ccc2ccccc12	none (no result: AHR act, CR mimetic SO, HIF act)
COC(=O)[C@]12C[C@H](CC(=O)NCc3ccc(C)o3)C(=O)N(Cc3cccc4ccccc34)C1=C[C@H](COCc1ccccc1)O[C@@H]2C	none (no result: AHR act, CR mimetic SO, HIF act)
COC1=C(Br)C(=O)c2nc(C)ccc2C1=O	PLCg1 inh 15.2 (no result: AHR act, CR mimetic SO, HIF act)
COc1ccccc1NC(=O)NC(=O)N(C(C)C)S(C)(=O)=O	AHR act 60
Cc1cccnc1Nc1nc(-c2ccccc2)cs1	AHR act 55.3
c1ccc(-c2nc3ccccc3c3nc4ccccc4n23)cc1	AHR act 52
Cc1oc2c(cc(NS(=O)(=O)c3ccc4c5c(cccc35)C(=O)N4)c3ccccc32)c1C(=O)OC(C)C	AHR act 74
CCCCCCCCN1C(=O)[C@@H](CC(=O)NCCCOC)C[C@@]2(C(=O)OC)C1=C[C@H](C(C)(C)C)O[C@@H]2C	none (no result: AHR act, CR mimetic SO, HIF act)
c1ccc(-c2nc3nonc3c3nc4ccccc4n23)cc1	none (no result: HIF act)
[O-]C1=N[N+](=C(c2ccccc2)c2ccccc2)C1	none (no result: AHR act, CR mimetic SO, HIF act)
Oc1c(C(Nc2cccc(C(F)(F)F)c2)c2ccncc2)ccc2cccnc12 (configuration not stated)	HIF act 23.6
CCOC(=O)[C@]12CCCCC/C=C\1N(CCc1ccc(Cl)cc1)C(=O)[C@H]2CC(=O)NCc1cccc2ccccc12	none (no result: AHR act, CR mimetic SO, HIF act)
Oc1cccc(N2CCN(c3cccc(O)c3)CC2)c1	none (no result: AHR act, CR mimetic SO, HIF act)
COc1ccc(OC)c(N(CC(=O)Nc2ccc3c(c2)OCO3)S(=O)(=O)c2ccccc2)c1	none
COc1cccc2[nH]c(C(=O)NCc3ccccc3)cc12	none
COC(=O)C1CCC(CNC(=O)C(Cc2ccc3c(c2)OCO3)NC(C)=O)CC1 (configuration not stated)	none (no result: AHR act, CR mimetic SO, HIF act)
COc1ccc(C)cc1NCc1cc(=O)oc2cc(-c3ccccc3)c(O)cc12	AHR act 49
O=C(CC(C(=O)O)C1CCCO1)Nc1cccc(C(F)(F)F)c1 (configuration not stated)	none
CC(=O)c1ccc(N2CCN(C(=O)CCCn3c(=O)[nH]c4ccccc4c3=O)CC2)cc1	none
Cn1c(-c2ccsc2)c(-c2cccs2)c2cc(Br)ccc21	AHR act 62.6 (no result: HIF act)
COc1cccc(-c2cccc3c4c([nH]c23)[C@@H]2C[C@H]3[C@@H](C(=O)N2CC4)[C@H](C)ON3C)c1	none (no result: AHR act, CR mimetic SO, HIF act)
N=C(N)c1ccc(Cl)cc1	AHR act 51.6
Fc1ccc(-c2cnn3c(-c4cccs4)ccnc23)cc1	none (no result: AHR act, CR mimetic SO)
CCCCNC(=O)C[C@H]1C[C@@]2(C(=O)OC)C(=C[C@H](COCc3ccccc3)O[C@@H]2C)N(Cc2ccccc2)C1=O	none (no result: AHR act, CR mimetic SO, HIF act)
O=C(O)C1Nc2c(O)cc(Cl)c([N+](=O)[O-])c2C2C=CCC12 (configuration not stated)	PLCg1 inh 31
COc1ccc2c(c1)CCCN2C(=O)C1CCCN(S(=O)(=O)c2cccs2)C1 (configuration not stated)	none (no result: AHR act, CR mimetic SO, HIF act)
O=C(Cn1cnc2ccccc2c1=O)c1ccccc1	AHR act 48
COc1cc2c(cc1NC(=O)CSc1nccn1C)oc1ccccc12	AHR act 78
